Source: PubChem BioAssay (National Center for Advancing Translational Sciences (NCATS))
RGS4 inh: blocks human RGS4-accelerated GTP hydrolysis; actives 0.039% (n = 390,000); AID 504845; Potency, µM (highest dose often 114 µM), most hits filed as inhibitors; Transcreener GDP fluorescence polarization, RGS4-accelerated GTP hydrolysis; note: nearly all actives have a fitted effect of over 75% in size
Target sequence (P49798 whole entry, looked up): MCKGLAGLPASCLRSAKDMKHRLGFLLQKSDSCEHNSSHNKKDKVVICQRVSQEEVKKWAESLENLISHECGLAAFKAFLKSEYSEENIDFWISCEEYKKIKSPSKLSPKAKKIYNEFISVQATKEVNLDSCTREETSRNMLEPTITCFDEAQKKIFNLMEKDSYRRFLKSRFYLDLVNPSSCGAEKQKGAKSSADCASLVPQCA
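MLSMR compounds (23 nl, pin-transferred) preincubated 10 min at room temperature with a 500nM (2x) first reagent, then RGS4 at 900nM (2x) plus Transcreener GDP mix added; fluorescence polarization (620/688 nm) read before and after 90 min at 30 °C.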
GLP1R cytotox: cytotoxicity in counter-screen for GLP-1R inverse agonists; actives 0.13% (n = 410,000); Potency, µM (highest dose often 38.3 µM), most hits filed as inhibitors; HEK293 cAMP-luciferase reporter cells, luminescence, 24 h;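 note: loss of luciferase light is scored as toxicity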
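Here, cytotoxicity is scored as loss of luminescence. The MLSMR collection was tested on cells seeded in medium containing 10% Nu serum, with a 24 hr compound exposure preceded by 12 hours of culture.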
PTHR1 agonist: agonists of human PTHR1 parathyroid hormone receptor; Q03431; HEK293 GP2 PTHR1 cells, GloSensor cAMP luminescence, 1 h; Potency, µM (series often up to 115 µM), most hits filed as activators; actives 0.075% (n = 410,000); note: nearly all actives have a fitted effect of over 55% in size
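HEK-293-derived GP2 cells expressing PTHR1 and a GloSensor cAMP reporter, 3,000/well, plated overnight, given luciferin plus IBMX (each 0.5 mM as added) for 1 h at 37 °C, then compound for 1 h at 37 °C. Luminescence was read after 15 min at room temperature.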
GLP1R ag: GLP-1 receptor (human) agonism | actives 0.007% (n = 380,000) | Potency, µM (doses to about 45.6 µM), hits mostly activators | HEK293 GLP-1R CRE-luciferase, luminescence, 4-6 h; cells express a hypersensitive GLP-1R form | P43220
Target sequence (P43220 whole entry, looked up): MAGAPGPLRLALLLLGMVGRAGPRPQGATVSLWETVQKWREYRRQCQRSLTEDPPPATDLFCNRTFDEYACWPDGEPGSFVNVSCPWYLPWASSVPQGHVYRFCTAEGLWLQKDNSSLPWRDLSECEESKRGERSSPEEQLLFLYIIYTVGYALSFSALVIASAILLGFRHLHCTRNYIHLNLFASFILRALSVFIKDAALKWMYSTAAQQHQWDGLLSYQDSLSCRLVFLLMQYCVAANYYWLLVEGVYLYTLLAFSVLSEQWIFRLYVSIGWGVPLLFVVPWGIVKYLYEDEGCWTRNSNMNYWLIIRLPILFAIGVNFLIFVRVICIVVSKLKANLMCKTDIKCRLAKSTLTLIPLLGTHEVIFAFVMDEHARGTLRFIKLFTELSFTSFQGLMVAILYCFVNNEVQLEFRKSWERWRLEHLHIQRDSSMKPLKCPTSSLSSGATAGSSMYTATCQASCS
GLP-1R inv ag: GLP-1 receptor (human) inverse agonism; Potency, µM (top dose mostly 38.3 µM), actives largely listed as inhibitors; P43220; actives 1.6% (n = 410,000); HEK293 GLP-1R CRE-luciferase, luminescence, 24 h; GLP-1R form is constitutively active; note: nearly all actives have a fitted effect of over 55% in size
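Seeding at 200 cells/uL, 12 h culture, 24 hr compound treatment, then luciferase reagent and a luminescence read; cells are HEK293 stably expressing a constitutively active GLP-1R plus cAMP-responsive luciferase.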
A number is an active result; i = inactive; ? = inconclusive; nt = not tested or not shown; [ ] = dose if it differs, or a comment. The list is not random: actives were taken first. Their share in the collection is about 1.7%. Calls come from the whole dose curve; as a rule, active = well fitted curve in the direction sought with a large enough effect; inconclusive = small, poorly fitted or top-dose-only effect, or another doubt; inactive = no such curve, though single readings can be large; an effect the other way counts as inactive or inconclusive.

SMILES | RGS4 inh | GLP1R cytotox | PTHR1 agonist | GLP1R ag | GLP-1R inv ag
COc1ccc(C(O)(CCC(C)C)C(CN2CCOCC2)c2ccc(Cl)cc2)cc1 (stereo not given) | i | ? | i | i | ?
Cc1ccc(C2N(c3ccc(Cl)cc3)C(=O)N3CCCN23)cc1 (stereo not given) | i | i | i | i | 10µM
O=C(OCCOc1ccc(Cl)cc1)c1cc(S(=O)(=O)N2CCCCC2)ccc1N1CCOCC1 | i | i | i | i | 10µM
COc1ccc(OC)c(NC(=S)N(CCc2c(C)[nH]c3ccccc23)Cc2cccs2)c1 | i | i | i | i | ?
Clc1ccc(-c2nc3cc(CN4CCCCC4)ccc3o2)cc1 | i | i | i | i | ?
O=C(Nc1c(C(=O)N2CCN(c3ccccc3)CC2)oc2ccccc12)c1ccc(Br)o1 | i | i | i | nt | i
CC(C)[C@H](NC(=O)c1ccc([N+](=O)[O-])cc1Cl)C(=O)N1CCN(C/C=C/c2ccccc2)CC1 | i | i | i | i | 10µM
C=CCN(c1ccccc1OC)S(=O)(=O)c1cccc(C(=O)OCC(=O)c2c(N)n(C)c(=O)n(C)c2=O)c1 | i | ? | i | i | ?
CCc1ccc(OCC(=O)N(Cc2ccc(C)cc2)Cc2ccco2)cc1 | i | i | i | nt | ?
COC(=O)c1c(NC(=O)CSc2nnnn2-c2ccccc2)sc2c1CCC(C)C2 (stereo not given) | i | i | i | i | i
Cc1ccc(C)c(NC(=S)NC(NC(=O)/C=C/c2ccccc2)C(Cl)(Cl)Cl)c1 (stereo not given) | i | i | i | i | 3.55µM
Nc1c(-c2ccccc2)cnn1-c1cccc(Cl)c1 | i | i | i | i | ?
CCOC(=O)C(=COC(=O)c1ccccc1)NC(=O)Cc1ccccc1 | i | i | ? | i | i
O=C(NCCN1C(=O)S/C(=C\c2ccccc2F)C1=O)C1=COCCO1 | i | i | i | i | 1µM
COCCCNC(=O)c1cccc2c(-c3ccc(OC)cc3C)coc12 | nt | i | i | i | ?
O=C(Nc1ccc(S(=O)(=O)N2CCOCC2)cc1)c1cc(-c2cc(Cl)ccc2O)n[nH]1 | i | ? | i | i | 3.55µM
COc1ccc(C(=O)Nc2c(N)nc[nH]c2=O)cc1 | i | i | i | i | i
OCc1ccnc2c(O)cccc12 | i | ? | i | i | 8.9µM
Cc1nc(S(=O)(=O)N(C)c2ccccc2)c(C#N)c(C)c1Cl | i | i | i | i | 5.62µM
CCOc1ccc(CCNC(=O)c2nn(C)c3c2CSc2ccc(C)cc2-3)cc1OCC | i | i | i | nt | 10µM
Cc1ccc(C(c2nnnn2Cc2ccccc2)N2CCN(Cc3ccccc3)CC2)cc1 (stereo not given) | i[11.4 µM] | i | i | i | 10µM
CC(C)(C)c1ccc(Oc2ccc(NC(=O)c3ccco3)cn2)cc1 | i | i | i | i | 2.5µM
Cn1nnnc1SCCNC(=O)C1CCC(=O)N(CCc2cccc(F)c2)C1 (stereo not given) | i | i | i | i | i
Cc1cc(N2CCC(C)CC2)nc(-n2nc(C)cc2C)n1 | i | 0.79µM | i | i | ?
CC1=CC2=NC(=O)/C(=C\c3cccn3CCOc3cccc(C)c3)C(=N)N2O1 | ? | i | i | i | 10µM
SMILES | RGS4 inh | GLP1R cytotox | PTHR1 agonist | GLP1R ag | GLP-1R inv ag
CCCCN1C[C@H](CSC)[C@@H](CC(=O)Nc2ccc(Br)cc2)C1=O | nt | i | i | i | ?
Cc1ccc([N+](=O)[O-])cc1N=C(c1cccc(Br)c1)N1CCOCC1 | i | i | i | i | 7.9µM
Cc1ccc(S(=O)(=O)N2[C@@H](c3ccc4c(c3)OCO4)C(C(=O)O)=C[C@H]2CC2CCCC2)cc1 | i | i | i | i | i
CCCCC(=O)OC1=C(C(=O)c2ccccc2)N(CCC)S(=O)(=O)c2ccccc21 | i | i | i | nt | 11µM
CC1=C(C(=O)Nc2cccnc2)C(c2ccc(C)cc2)n2nc(SCc3ccccc3F)nc2N1 (stereo not given) | i | i | i | i | i
CC1CCCCN1C(=O)COC(=O)C1CCN(S(=O)(=O)c2ccc3c(c2)OCCO3)CC1 (stereo not given) | i | i | i | i | i
CCNC(=O)Cc1c(OC)ccc2cc(Br)ccc12 | i | i | i | i | i
O=C1NC[C@H](CCCCN2C[C@H](Cc3ccccc3)N(CCC3CCCCC3)C(=O)C2=O)N(CCc2ccc(O)cc2)C1=O | nt | i | i | i | i
O=C1NC[C@@H](Cc2cccc3ccccc23)N(CC2(c3ccccc3)CC2)C1=O | i | i | i | i | 11µM
O=C1C2C3C=CC(C3)C2C(=O)N1c1ccc(N2CCN(c3ccccn3)CC2)c([N+](=O)[O-])c1 (stereo not given) | i | i | i | i | 2.82µM
CCN1C(=O)[C@H]2[C@H]3CN=C(SCc4ccc(Cl)cc4)N3[C@@](CC)(C(=O)OC)[C@H]2C1=O | i | i | i | i | i
CC(C)CNC1=C(C(=S)Nc2ccccc2)C(=O)CC(C)(C)C1 | i | i | i | i | 3.98µM
CCC(=O)N1c2ccccc2CC1C(=O)NCc1ccc(N(C)C)cc1 (stereo not given) | i | i | i | nt | i
O=[N+]([O-])c1cc(-c2csc(NCCc3nc4cc(Cl)c(Cl)cc4n3CCCO)n2)ccc1Cl | i | ? | i | i | 14µM
Clc1cccc(CN2C3=NCCCN3c3ccccc32)c1 | i | i | i | i | i
COc1ccccc1N1CCN(C(=O)c2ccc(COc3cccc4c3OC(C)(C)C4)cc2)CC1 | i | i | i | i | 7.1µM
CCCCNc1ncnc2c1cnn2-c1ccccc1 | i | ? | i | i | ?
CCOC(=O)c1cnc2ccc(OCC)cc2c1N1CCN(c2ccccc2F)CC1 | i | i | i | nt | ?
CC12CCC(C3NC(=S)NN=C31)C2(C)C (stereo not given) | i | i | i | i | i
O=C(COc1ccc2c(c1)C(=O)CC1(CCCCC1)O2)NCc1ccccc1 | i | i | i | i | 11µM
Cc1c(C)n(Cc2ccc(Cl)cc2)c2ccc(C(=O)NCCN3CCOCC3)cc12 | i | i | i | i | 3.5µM
C(=C1NCCN1)c1cccc2ccccc12 | nt | nt | nt | i | nt
CCCCCN1C(C(=O)c2ccccc2)=C(OC(=O)CC)c2ccccc2S1(=O)=O | i | i | i | nt | 13µM
Cc1cc(C)c2sc(N(CCCN(C)C)C(=O)c3ccc(S(=O)(=O)N(C)Cc4ccccc4)cc3)nc2c1 | i | ? | i | i | 11µM
CCOc1ccc(-c2cc(C(=O)N3CCN(c4ccccn4)CC3)c3ccccc3n2)cc1 | i | i | i | i | i
COc1ccc(N(CC(=O)NC2CC3CCC2C3)S(=O)(=O)c2ccc(C)cc2)cc1 (stereo not given) | i | i | i | i | 10µM
CN1CCN(CCC(=O)N2c3ccccc3Sc3ccc(Cl)cc32)CC1 | i | ? | i | i | ?
NS(=O)(=O)c1ccc(CCNc2ncnc3c2cnn3-c2cccc(Cl)c2)cc1 | i | i | i | nt | ?
